Only some compounds are listed: those with a hit (about 21% of all), similar ones and a draw of the others.
Pf growth 96h = inhibits malaria parasite growth, 96 h | P. falciparum luciferase reporter growth, 96 h | Potency, µM (titrated, usually from 28.7 µM), usual class: inhibitors | hit rate 6.9% among 320,000 | AID 504834
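Plates of compound plus infected erythrocytes (2% hematocrit, 0.05% parasitemia final) incubate 96 hours, 37 C, 5% CO2. Detection reagent added; reduced luminescence from the parasites' luciferase reporter flags inhibition.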
Shiga toxin inh = blocks Shiga toxin action in Vero cells; hit rate 9.2% among 290,000; Vero cells, Shiga toxin protein synthesis inhibition reporter; inhibition, % at 38.7 µM; AID 2315; in the data active = inhibition mostly above about 28%, no sharp cut-off; inactive = mostly below about 43%
SARS PLpro yeast = inhibitors of SARS-CoV papain-like protease in yeast. hit rate 0.19% among 330,000. Potency, µM (top dose mostly 32.9 µM), hits mostly activators. S. cerevisiae expressing SARS-CoV PLpro, growth rescue; calls by dose curve; also: nearly all actives have a fitted effect of over 55% in size
Pf growth 48h = inhibits P. falciparum growth in the first generation, 48 h; hit rate 5.9% among 310,000; Potency, µM (series often up to 28.7 µM), usual class: inhibitors; AID 504832; P. falciparum luciferase growth in erythrocytes, 48 h
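Parasite viability was followed by luminescence of a genomically integrated firefly luciferase. Cultures held 0.1% parasitemia at 2% hematocrit (final), incubated under 5% CO2 at 37 C.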
NS1 inh = blocks influenza NS1 protein function; Potency, µM (top dose mostly 46.1 µM); hit rate 0.4% among 270,000; AID 2326; calls by dose curve; also: actives are rising curves; nearly all actives have a fitted effect of over 50% in size
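Growth recovery, yeast-based: influenza A NS1 expressed in S. cerevisiae causes slow growth, and suppressors are detected by OD600. The parent strain without NS1 is used as positive control.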
CHX counter = counter-screen for Shiga toxin inhibitors: cycloheximide protein synthesis inhibition; cell reporter, cycloheximide protein synthesis inhibition counterscreen; hit rate 12% among 300,000; max response, %; in the data active = max response mostly above about 13%, no sharp cut-off; inactive = mostly below about 14%; also: read at 38.3 µM for the half of the compounds with a filed dose
Numbers stand for hits; – = inactive; ? = inconclusive; · = no result shown; [ ] = remark or other dose. Unless noted, calls follow the shape of the dose curve; as a rule, active = well fitted inhibition curve with a large enough effect; inconclusive = small, poorly fitted or top-dose-only effect, or another doubt; inactive = no such curve, though single readings can be large or run the other way.

SMILES	Pf growth 96h	Shiga toxin inh	SARS PLpro yeast	Pf growth 48h	NS1 inh	CHX counter
CCOc1ccccc1NC(=S)NCc1ccco1	–	–	–	·	–	–
COc1ccc(S[C@@H](CCN2CC[C@H](C)CCC2=O)c2ccccc2)cc1	?	·	–	8.3µM	·	·
COCC(=O)N(Cc1cc2ccccc2[nH]c1=O)c1ccc(OC)cc1	–	–	–	–	–	–
CC1(C2CC2)NC(=O)N(CC(=O)Nc2ccc(SC(F)F)cc2)C1=O (configuration not stated)	·	·	–	·	·	·
O=C(Cc1cccs1)NCCN1CCOCC1	4.1µM	–	–	–	–	–
O=C(Nc1cccc(Cl)c1)Nc1ccccc1-n1ccnc1	11.7µM	–	–	?	–	–
CCCCNC(=O)CN1C(=O)NC(CCc2ccccc2)C1=O (configuration not stated)	–	–	–	–	·	–
CC(C(=O)N1CCc2ccccc21)N(C)CC(=O)Nc1ccccc1Cl (configuration not stated)	16.5µM	·	–	?	·	·
COc1ccc(N2CCN(C(=O)Cc3ccc(Br)cc3)CC2)cc1	–	–	–	?	?	–
Cc1csc(NC(=O)CSc2nnc(CCNC(=O)c3cccs3)n2C)n1	?	–	–	?	–	–
COC(=O)c1cn(NC(=O)/C=C/c2cc(OC)ccc2OC)c(=O)c2ccccc12	–	–	–	?	–	–
O=C(NCCCCc1ccccc1)c1ccccc1F	–	–	–	–	–	16.6
Cc1cc[n+]2c3c(cccc13)CCC2	·	–	–	3.7µM	–	–
COc1ccccc1C1CCN(Cc2cccc(C(=O)N3CCC(O)CC3)c2)CC1	–	–	–	–	–	–
OCCOCCn1c(-c2ccccc2)nc(=S)c2c1CCCC2	10µM	–	–	·	–	–
CCn1cc(C(=O)Nc2sc(C)c(C)c2C(=O)OC)cn1	–	25	–	–	–	–
O=C(CSc1nnc(-c2cccnc2)o1)c1cc2ccccc2oc1=O	–	–	–	7.38µM	?	–
Cc1ccc(C)n1-c1ccc(-c2ccn[nH]2)cc1	?	71	–	?	·	36
CCOc1ccc(NC(=O)NC2CCCc3ccccc32)cc1 (configuration not stated)	–	–	–	–	–	–
CCCCSc1ccc2nc(-c3ccc(C#N)cc3)cn2c1	–	–	–	–	–	58
Cc1ccc(NC(=O)CN2CCCC2c2cccn2C)c(Br)c1 (configuration not stated)	·	·	–	·	·	·
COc1ccc(OCCCC(=O)ON=C(N)c2ccccc2Cl)cc1	–	·	–	–	·	·
C/C(=N\NC(=O)c1nc2ccccn2c1C)c1ccco1	–	61.9	–	–	–	27.2
CCOc1ccccc1OCCCOc1ccc([N+](=O)[O-])cc1Cl	10µM	–	–	?	–	–
COc1ccc(CCN(C)C(=O)CNC(=O)Cc2cccc3ccccc23)cc1OC	–	–	–	–	–	–
SMILES	Pf growth 96h	Shiga toxin inh	SARS PLpro yeast	Pf growth 48h	NS1 inh	CHX counter
O=C(Nc1ccccc1)c1ccc(S(=O)(=O)N2CCCC2)cc1	–	–	–	?	–	–
NNc1ccc(Cl)c(C(=O)O)c1	–	96	–	–	–	36
CCCCc1ccc(NC(=O)CSC2=NN3CCCC(=O)N=C3S2)cc1	2.1µM	–	–	–	–	–
CCCC(=O)Nc1ccc(C(=O)NCc2ccccc2Cl)cc1	?	–	–	–	–	–
CC(=O)/C=C/c1ccc2ccccc2n1	?	–	–	?	–	22
COc1cccc(CNC(=O)Nc2cccs2)c1	?	64.0	–	–	–	32.9
COc1ccc(C(CCN)Cc2ccccc2)cc1 (configuration not stated)	–	–	–	?	–	–
O=S(=O)(C(=CNc1ccccc1)S(=O)(=O)c1ccccc1)c1ccccc1	10.4µM	–	–	–	–	–
CC(CNC(=O)CCn1c(=O)c2cccn2c2ccc(F)cc21)c1ccccc1 (configuration not stated)	13.1µM	–	–	?	–	–
CCc1cccc(C)c1NC(=S)N(Cc1cccnc1)Cc1ccco1	11.7µM	–	–	?	–	–
Cc1ccc(/C([O-])=C(/C(=S)Nc2ccc(SC(F)F)cc2)[n+]2ccccc2)cc1[N+](=O)[O-]	?	–	–	–	·	–
COc1ccc(OC)c(S(=O)(=O)Nc2cccc(-c3ccc(N4CCCCCC4)nn3)c2)c1	?	–	–	?	–	–
Cc1cc(Cl)c(S(=O)(=O)N2CCN(c3ccccn3)CC2)cc1OCC(=O)NC1CCCCC1	?	–	–	0.23µM	–	–
CC(=O)c1ccc(NC(=O)C(C)OC(=O)c2ccc(Br)o2)cc1 (configuration not stated)	–	·	–	–	·	·
CCOC(=O)CC(NC(=O)c1ccc(C)cc1)c1ccc(OC)cc1 (configuration not stated)	?	–	–	?	·	–
Cc1occc1C(=O)Nc1ccc(S(N)(=O)=O)cc1	–	–	–	–	–	–
CCN(CC(=O)Nc1ccc(NC(C)=O)cc1)C(=O)CC1OC(=O)c2ccccc21 (configuration not stated)	–	·	–	–	·	·
COC(=O)c1cccc(NC(=O)CSCc2ccccc2)c1	?	–	–	–	–	19
O=C(CN1CCC(NC(=O)C2CC2)CC1)Nc1cccc(F)c1	–	–	–	–	–	–
CCC(C)(C)NC(=O)CN(C(=O)c1snc(C(N)=O)c1N)c1ccc2c(c1)OCCO2	–	–	–	–	–	–
Cc1ccc(NC(=O)CCC(=O)Nc2nnc(C3CCCCC3)s2)cc1	–	–	–	–	–	–
Cc1ccc(O)c(N=Cc2ccc(C)s2)c1	–	52	–	–	–	37
Cc1ccc(S(=O)(=O)n2c(N)nc3ccccc32)cc1	–	·	–	–	–	–
CC12CC3(C)CC(C)(C1)CC(C(=O)NCc1cccnc1)(C2)C3	11.7µM	–	–	–	–	–
CCC(C(=O)OCC(=O)Nc1cc(C)ccc1OC)c1ccccc1 (configuration not stated)	–	–	–	–	·	26
SMILES	Pf growth 96h	Shiga toxin inh	SARS PLpro yeast	Pf growth 48h	NS1 inh	CHX counter
O=c1[nH]c(-c2ccco2)nc2sc3c(c12)CCCC3	–	91	–	–	–	51
NC(=O)C1(N2CCCCC2)CCN(C(=O)c2ccc(C#CC3(O)CCCCC3)cc2)CC1	?	–	–	·	–	–
CCOC(=O)c1ccc(NC(=S)N2CCN(C(=O)C3CCCO3)CC2)cc1 (configuration not stated)	–	–	–	–	–	–
NNC(=O)CCCCCCCCCCOCCCCO	?	–	–	?	–	–
CCOc1ccc(NC(=NCc2ccc3c(c2)OCO3)SC2CC(=O)N(c3ccc(C(=O)O)cc3)C2=O)cc1 (configuration not stated)	9.3µM	–	–	?	–	–
Cc1ccc(Cn2ncc3c(N4CCN(C5CCCC5)CC4)ncnc32)cc1	–	–	–	?	–	–
COc1ccccc1OCC(=O)Nc1sc2c(c1C(N)=O)CCC2	·	·	–	·	·	·
